Screening data: PubChem BioAssay, National Center for Advancing Translational Sciences (NCATS)
NS1 function inh: influenza NS1 inhibition; Potency, µM (highest dose often 46.1 µM), for the others: at the top dose activity, positive = more growth; hit rate 0.4% among 270,000; calls by dose curve; further: potency means the concentration at half of the fitted maximal effect; actives are rising curves; nearly all actives have a fitted effect of over 50% in size
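In this qHTS, NS1 from influenza A is expressed in budding yeast, where it slows growth. Cells are switched from glucose to 2% galactose medium (pH 6.0, -URA), treated with compound, and growth recovery is read at OD600.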
SARS PLpro yeast-1: blocks SARS-CoV papain-like protease in a yeast assay; S. cerevisiae expressing SARS-CoV PLpro, growth rescue; Potency, µM (series often up to 32.9 µM), for inactives: top-dose activity, positive = growth rescue, hits mostly activators; hit rate 0.19% among 330,000; calls by dose curve; further: potency means the concentration at half of the fitted maximal effect; 0% is about no effect; nearly all actives have a fitted effect of over 55% in size
AMA1-RON2 inh: AMA1-RON2 (P. falciparum) interaction inhibition; AlphaScreen AMA1-biotinylated RON2 peptide binding; Potency, µM (doses to about 58.2 µM), without a hit: at the highest dose activity change, negative = inhibition, most hits filed as inhibitors; hit rate 0.2% among 360,000;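 further: potency means the concentration at half of the fitted maximal effect; 0% = vehicle wells and -100% = peptide control; nearly all actives have a fitted effect of over 45% in size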
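AMA1 (3D7) with his tag at 25 nM final met compounds first, then biotinylated RON2 peptide at 25 nM; detection used donor plus acceptor beads, 10 µg/mL apiece, read by AlphaScreen after 30 min at room temperature.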
HCV inhibitor: inhibitors of hepatitis C virus infection. hit rate 3.4% among 340,000. Potency, µM (titrated, usually from 41.8 µM), without a hit: at the top dose activity change, negative = inhibition, most hits filed as inhibitors. Huh7.5.1 HCVcc-Cre infection, luciferase reporter, 44 h; further: potency means the concentration at half of the fitted maximal effect; on the % scale 0 is the no-effect control and ±100 the full control effect
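HCVcc-Cre virus at an moi near 0.5 was added right after compound to cells cultured 4 h from seeding (1,000 cells/well). Luciferase activity was determined 44 h later, 15 min after substrate addition at RT.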
Pf growth 96h: inhibits malaria parasite growth, 96 h; P. falciparum luciferase reporter growth, 96 h; Potency, µM (highest dose often 28.7 µM), inactives show at the highest dose activity change, negative = inhibition, most hits filed as inhibitors; hit rate 6.9% among 320,000; further: potency means the concentration at half of the fitted maximal effect; on the % scale 0 is the no-effect control and ±100 the full control effect
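Readout is luminescence from an integrated firefly luciferase in P. falciparum. Red cells, 2% hematocrit and 0.05% parasitemia final, were cultured with compound through two parasite generations (96 hours) at 37 C, 5% CO2.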
Pf growth 48h: inhibits P. falciparum growth in the first generation, 48 h; P. falciparum luciferase growth in erythrocytes, 48 h; Potency, µM (doses to about 28.7 µM), inactives show at the top dose activity change, negative = inhibition, hits mostly inhibitors; hit rate 5.9% among 310,000; further: potency means the concentration at half of the fitted maximal effect; on the % scale 0 is the no-effect control and ±100 the full control effect
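First compound was added to culture medium, then infected red cells at 0.1% parasitemia and 2% hematocrit (final). After incubation at 37 C under 5% CO2, luciferase detection reagent was dispensed and light output recorded.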
SARS PLpro yeast-2: Rescues yeast growth by inhibiting SARS-CoV PLpro | hit rate 19% among 1,000 | yeast expressing SARS-CoV PLpro, growth phenotype rescue | shares compounds with SARS PLpro yeast-1 | calls only | AID 652038; call rule not given here
The depositor's hits bear a star; i = inactive; ? = inconclusive; nt = not tested or not shown; + = active, no number; [ ] = dose if it differs, or a comment. Shown are actives, neighbours in structure and some others; about 12% of the full set was active somewhere. Unless noted, the call rests on the fitted dose curve; in most records, active means well fitted curve in the direction sought with a large enough effect; inconclusive means small, poorly fitted or top-dose-only effect, or another doubt; inactive means no such curve, though single readings can be large; an effect the other way counts as inactive or inconclusive.

SMILES	NS1 function inh	SARS PLpro yeast-1	AMA1-RON2 inh	HCV inhibitor	Pf growth 96h	Pf growth 48h	SARS PLpro yeast-2
CCCCCCCN1C(Nc2ccccc2)=NC[C@@H]1C	nt	2%	0%	?	?	?	nt
CCN(C(=O)COC(=O)c1cc(S(=O)(=O)N(C)C)ccc1Cl)C1CCS(=O)(=O)C1 (stereo unspecified)	nt	2%	-1%	19%	-16%	11%	nt
CC(=O)NC(c1ccccc1)c1c(O)ccc2ccccc12 (stereo unspecified)	5%	-1%	-7%	18%	-13%	7%	nt
Cc1ccc(C2(C)NC(=O)N(CC(=O)NCc3cccs3)C2=O)cc1 (stereo unspecified)	21%	?	-1%	?	3%	-27%	i
CC(=O)N1CCN(C(=O)c2ccc(OC3CCN(Cc4ccccn4)CC3)cc2)CC1	6%	3%	42%	-7%	7%	?	nt
C=CCNC(=O)C1CC2Cn3c(nc4cc(Cl)c(Cl)cc43)C2N1C (stereo unspecified)	nt	?	-2%	17%	43%	-27%	i
O=c1cc(-c2ccc(O)cc2)oc2c1ccc1ccccc12	nt	5%	13%	-26%	?	32%	nt
CCn1c(SCC(=O)N(C)CC(=O)Nc2ccc(OC)cc2)nnc1-c1ccco1	nt	-7%	9%	-27%	?	?	nt
O=C(Nc1cccc(Cl)c1)Nc1ccc(Br)cc1F	-38%	-3%	16%	?	?	?	nt
O=S(=O)(NCCc1csc(-c2cccnc2)n1)c1ccc2c(c1)OCCO2	-12%	?	-3%	-29%	?	-4%	i
Cc1cccc(NC(=S)NNC(=O)COc2ccc(Cl)cc2Cl)c1	21%	10µM*	45%[11.6 µM]	24%	184%	8%	+
CCN1C(=O)c2ccccc2S(=O)(=O)c2ccc(C(=O)NCCCN(CC(C)C)CC(C)C)cc21	-7%	0%	-5%	15%	25%	-27%[0.00184 µM]	nt
CC1(C)Cc2nc3scc(NC(=O)c4ccccc4)c3cc2CO1	-2%	-1%	-3%	-26%	22%	6%	nt
O=C(Nc1cccnc1)c1cc2nc(C3CC3)cc(C(F)(F)F)n2n1	-11%	-3%	-3%	?	29%	6%	nt
O=C1/C(=C/c2cccs2)N=C(c2cccs2)N1Nc1ccccc1	8%	?	-21%	14µM*	nt	20%	i
CC(C(=O)NC1CCCC1)N(C(=O)Cn1nnc(-c2ccc(F)cc2)n1)c1ccccc1F (stereo unspecified)	5%	2%	-10%	-22%	?	?	nt
Cc1ccc(S(=O)(=O)NC(C(=O)Oc2cc3oc(=O)cc(C)c3cc2Cl)C(C)C)cc1 (stereo unspecified)	2%	22µM*	6%	11%	-25%	-5%	?
COC(=O)[C@@]1(Cc2ccc(OC)cc2)[C@H]2c3cc(C(=O)N4CCCC4)n(Cc4ccccc4)c3C[C@H]2CN1C(=O)c1ccccc1	nt	nt	-16%	nt	nt	nt	nt
CSc1cccc(N2CC(C(=O)N3CCN(S(=O)(=O)c4ccccc4Cl)CC3)CC2=O)c1 (stereo unspecified)	nt	-6%	-1%	?	nt	nt	nt
CCOC(=O)c1c(O)c2cc(Cl)ccc2n(CC)c1=O	-44%	0%	1%	-6%	?	-20%	nt
CCOc1ccc(NC(=O)NNC(=O)C(C)Oc2ccccc2OC)cc1 (stereo unspecified)	4%	-1%	73%	-16%	-6%	19%	nt
COc1cccc(C2/C(=C(\O)c3ccc4c(c3)OCCO4)C(=O)C(=O)N2Cc2cccnc2)c1 (stereo unspecified)	-2%	?	1%	8%	2%	4%	i
CC(=O)N1CCN=C1SCc1ccccc1Cl	5%	11%	18%	12%	?	nt	nt
CC(=O)Cn1c(CN2CCCC2)nc2ccccc2c1=O	nt	-2%	9%	4%	35%	10%	nt
CCc1sc(C(=O)Nc2nccs2)cc1C	-69%	-4%	32%	-11%	115%	56%	nt
SMILES	NS1 function inh	SARS PLpro yeast-1	AMA1-RON2 inh	HCV inhibitor	Pf growth 96h	Pf growth 48h	SARS PLpro yeast-2
N#Cc1c(N2CCN(C(=O)c3ccccc3Cl)CC2)nc(-c2ccccc2)c2c1CCCC2	27%	3.5µM*	-5%	?	?	?	i
Cc1ccc(C(O)(C(=O)NNc2ccc3ccccc3n2)c2ccc(C)cc2)cc1	15%	?	60%	?	?	?	i
O=C(O)COc1ccccc1/C=N/NC(=O)CNC(=O)c1ccco1	15%	0.4µM*	39%	-1%	-20%	26%	i
COc1cccc(-n2nnc3c(=O)n(CC(=O)OCc4ccccc4)cnc32)c1	13%	?	2%	9%	0.17µM*	13%	i
Cc1cccc(OCC(=O)Nc2ccc(S(=O)(=O)N3CCN(C)CC3)cc2)c1	5%	3.5µM*	-5%	?	?	?	i
C=C1CC2C=C(NC(C)=O)CC(C1)C2 (stereo unspecified)	2%	?	-4%	6%	8%	25%	i
O=C(Nc1ccccn1)c1ccc([N+](=O)[O-])o1	-23%	10µM*	-28%	?	?	?	i
Cc1ccc(OCC(=O)N/N=C\c2c(C)[nH]n(-c3ccccc3)c2=O)c([N+](=O)[O-])c1	0%	5.6µM*	36%	?	?	-27%	+
CCCCCC(=O)NNC(=S)NC(=O)c1cccc([N+](=O)[O-])c1	-9%	11µM*	53%	-22%	?	-5%	i
Cc1ccc(S(=O)(=O)N(C)C[C@@H]2Oc3ccc(NC(=O)Nc4cccc5ccccc45)cc3C(=O)N([C@H](C)CO)C[C@H]2C)cc1	nt	5µM*	-12%	-12%	nt	nt	i
C[C@H](CO)N1C[C@H](C)[C@@H](CN(C)Cc2ccc(-c3ccccc3)cc2)Oc2c(NC(=O)Nc3ccc4c(c3)OCO4)cccc2C1=O	nt	11µM*	-22%	?	nt	nt	i
O=C(Nc1ccc(F)c(F)c1)c1ccccc1-c1ccccc1	0%	14µM*	9%	-2%	8%	4%	i
Cn1nnnc1SC1CC(=O)N(c2ccccc2)C1=O (stereo unspecified)	-54%	-5%	-2%	23%	-45%	2%	nt
O=C(/C=C/c1ccccc1[N+](=O)[O-])N1CCN(C(=O)c2ccco2)CC1	nt	0%	38%	3%	8%	-16%	nt
COc1cc(/C=C/C(=O)NC(C)C)ccc1OCc1ccccc1	12%	?	4%	?	0%	13µM*	+
Cc1cc(C(=O)NNC(=O)[C@H](C)NC(=O)c2ccc(Br)cc2)c(C)o1	nt	1%	37%	-2%	nt	nt	nt
O=C(COc1nsnc1N1CCOCC1)N/N=C/c1ccccc1O	-27%	?	72%	?	-89%	?	i
COC(=O)CNC(c1ccccc1)c1cc(C)ccc1NC(=O)c1cccc(Cl)c1 (stereo unspecified)	-37%	?	2%	?	13µM*	?	i
